Rows were chosen to be rich in hits. Some 19% of all compounds tested hit in one or more screens of this group.
HT1080 IDH1KD tx – kills HT-1080 cells with IDH1 knockdown. Potency, µM (top dose mostly 46.1 µM), without a hit: top-dose activity, negative = toxicity, most hits filed as cytotoxic. AID 686971. 360,000 compounds, 2% hits. HT-1080 IDH1 knockdown viability, ATP luminescence, 48 h;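 further: potency means the concentration at half of the fitted maximal effect; 0% = DMSO wells and -100% = cell-free medium wells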
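Cytotoxicity counter-line: IDH1KD HT-1080, 48 h, CellTiter-Glo. Curves classed by r2, magnitude and activity.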
DT40 TDP1 no CPT – qHTS for Inhibitors of human tyrosyl-DNA phosphodiesterase 1 (TDP1): qHTS in cells in absence of CPT; DT40 Tdp1-/- hTDP1 cells, no CPT, ATP luminescence, 48 h; Potency, µM (doses to about 46.2 µM), without a hit: at the top dose activity change, negative = growth inhibition, most hits filed as inhibitors; 420,000 compounds, 15% hits; further: potency means the concentration at half of the fitted maximal effect; nearly all actives have a fitted effect of over 55% in size
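No-CPT arm: Tdp1-/-;hTDP1 DT40 cells (400/well) plus compounds, incubated ≥48 hr at 37 °C. Readout CellTiter-Glo luminescence.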
HT1080NT lethal – kills 2HG-producing HT-1080-NT fibrosarcoma cells | HT-1080-NT fibrosarcoma viability, CellTiter-Glo ATP luminescence, 48 h | Potency, µM (doses to about 46.1 µM), for the others: at the highest dose activity, negative = less viability, hits mostly cytotoxic | 360,000 compounds, 1.6% hits | AID 686970;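 further: NT is the 2HG producing partner of a matched IDH1 knockdown line; potency means the concentration at half of the fitted maximal effect; 0% = DMSO-treated cells and -100% = media-only wells without cells; nearly all actives have a fitted effect of over 55% in size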
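Toxicity toward the 2HG-producing NT line was scored as %Activity, normalised to DMSO and no-cell wells, from CellTiter-Glo luminescence after 48 hours' treatment.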
DT40 TDP1 CPT – growth inhibition of DT40 Tdp1-/-;hTDP1 cells with camptothecin (screen for TDP1 inhibitors). Potency, µM (titrated, usually from 46.2 µM), inactives show at the top dose activity change, negative = growth inhibition, usual class: inhibitors. 420,000 compounds, 12% hits. chicken DT40 Tdp1-/-;hTDP1 cells + 20 nM CPT, ATP luminescence, 48 h; further: potency means the concentration at half of the fitted maximal effect; nearly all actives have a fitted effect of over 55% in size
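Cell growth measured by CellTiter-Glo luminescence after a minimum 48 h, 37 C compound exposure with 20 nM CPT in Tdp1-knockout DT40 cells stably expressing hTDP1, seeded 400/well; qHTS titration format.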
IL-1B inflam inh – inflammasome signaling inhibition, IL-1 beta readout; THP-1 LPS/ATP IL-1B secretion, AlphaLISA, 16 h; active compounds read low; activity change, % at 57.5 µM; 360,000 compounds, 4.7% hits; in the data active means activity change below about -50%; inconclusive means mostly about -30% to -49%
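THP-1 cells pretreated 1 hr with compounds (up to 57.5 uM final), then stimulated with LPS (250 ng/mL final) plus ATP (1.25 mM final); secreted IL-1B measured by AlphaLISA after 16 hr, decreased signal indicating inhibition.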
An asterisk follows results filed as active; [ ] = another dose, or the depositor's remark. Unless noted, the call rests on the fitted dose curve; in most records, active means well fitted curve in the direction sought with a large enough effect; inconclusive means small, poorly fitted or top-dose-only effect, or another doubt; inactive means no such curve, though single readings can be large; an effect the other way counts as inactive or inconclusive. Unless noted, on the % scale 0 is the no-effect control and ±100 the full control effect.

COCCCN1C(=O)C(CC(=O)NC(c2ccccc2)c2ccccc2)CC(C(=O)N2CCCCCC2)=C1C (centres undefined) was read as HT1080 IDH1KD tx 1.3%, DT40 TDP1 no CPT inconclusive, HT1080NT lethal 16.9%, DT40 TDP1 CPT inconclusive and IL-1B inflam inh -0.7.
Screening S=C(c1ccc(-c2ccccc2Cl)o1)N1CCOCC1 returned HT1080 IDH1KD tx -24.9%, DT40 TDP1 no CPT inconclusive, HT1080NT lethal 0.2%, DT40 TDP1 CPT inconclusive and IL-1B inflam inh -90.8*.
`O=C(N/N=C/c1ccccn1)C1CC1` gave HT1080 IDH1KD tx 7.2%, DT40 TDP1 no CPT -13.0%, HT1080NT lethal 3.2%, DT40 TDP1 CPT 1.2% and IL-1B inflam inh 40.3.
`CCC(C(=O)N1CCOCC1)n1c2ccccc2c2nc(=O)cc(C)n21` (centres undefined) gave HT1080 IDH1KD tx -7.5%, DT40 TDP1 no CPT 1.1%, HT1080NT lethal 4.9%, DT40 TDP1 CPT 3.7% and IL-1B inflam inh 3.9.
Screening Cc1c(C(=O)NCc2ccc3c(c2)OCCO3)sc(=O)n1Cc1ccccc1C#N returned HT1080 IDH1KD tx 15.5%, DT40 TDP1 no CPT 16.4µM*, HT1080NT lethal 2.9%, DT40 TDP1 CPT inconclusive and IL-1B inflam inh -15.0.
Cc1cc(C=O)c(C)n1-c1ccc(NC2CCCC2)c([N+](=O)[O-])c1 was read as HT1080 IDH1KD tx inconclusive, DT40 TDP1 no CPT 18.4µM*, HT1080NT lethal -13.9%, DT40 TDP1 CPT inconclusive and IL-1B inflam inh -82.4*.
Screening CCC(=O)N1CCc2cc(Br)cc(S(=O)(=O)Nc3ccccc3C(=O)OC)c21 returned DT40 TDP1 no CPT inconclusive and DT40 TDP1 CPT 5.5%.
Screening Cc1cccc(N2CCN(Cc3nnc(-c4ccc5c(c4)OCO5)o3)CC2)c1C returned DT40 TDP1 no CPT -3.4% and DT40 TDP1 CPT -4.0%.
COc1ccc(-c2csc(NCc3ccco3)n2)cc1C was read as HT1080 IDH1KD tx -12.9%, DT40 TDP1 no CPT inconclusive, HT1080NT lethal -14.4%, DT40 TDP1 CPT -27.0% and IL-1B inflam inh -51.7*.
Screening CCN(CC)c1cccc(OCC(=O)N2c3ccccc3CC2C)c1 (centres undefined) returned HT1080 IDH1KD tx -18.8%, DT40 TDP1 no CPT 18.4µM*, HT1080NT lethal -7.2%, DT40 TDP1 CPT inconclusive and IL-1B inflam inh -1.1.
`CC1CCN(C(=O)CSc2nnc(CNC(=O)c3ccc(F)cc3)o2)CC1` gave HT1080 IDH1KD tx -1.7%, DT40 TDP1 no CPT -15.0%, HT1080NT lethal 4.8%, DT40 TDP1 CPT 0.9% and IL-1B inflam inh -0.8.
Screening COc1cccc(C2C3=C(N=C4SCC(=O)N42)c2ccccc2CC3)c1OC (centres undefined) returned HT1080 IDH1KD tx -9.7%, DT40 TDP1 no CPT 20.6µM*, HT1080NT lethal -12.0%, DT40 TDP1 CPT 23.1µM* and IL-1B inflam inh -17.0.
`CCCc1nc2cccnc2n1C1CCN(C(=O)Cn2nccc2C)CC1` gave DT40 TDP1 no CPT -19.2% and DT40 TDP1 CPT 5.3%[9.04 µM].
CCc1nnc(NC(=O)c2cc(=O)c3cc(C)c(C)cc3o2)s1 was read as DT40 TDP1 no CPT -10.7% and DT40 TDP1 CPT -14.1%.
For COc1cc2c(cc1OC)C(c1cc(Br)ccc1O)N(C(C)=O)CC2 (centres undefined) the results were HT1080 IDH1KD tx 2.6%, DT40 TDP1 no CPT 1.1%, HT1080NT lethal 12.2%, DT40 TDP1 CPT 5.9% and IL-1B inflam inh -1.0.
CC(C)Oc1ccc(S(=O)(=O)N2CCOCC2)cc1NC(=O)CCCSc1ccccc1 was read as HT1080 IDH1KD tx -2.2%, DT40 TDP1 no CPT inconclusive, HT1080NT lethal -8.5%, DT40 TDP1 CPT inconclusive and IL-1B inflam inh 14.0.
For O=C(c1ccccc1)N(Cc1nc2ccccc2c(=O)[nH]1)C1CCCC1 the results were HT1080 IDH1KD tx -9.9%, DT40 TDP1 no CPT -29.8%, HT1080NT lethal -15.2%, DT40 TDP1 CPT 7.6% and IL-1B inflam inh 15.2.
Nc1ccccc1C#CC(=O)c1ccccc1 was read as HT1080 IDH1KD tx inconclusive, DT40 TDP1 no CPT inconclusive, HT1080NT lethal inconclusive, DT40 TDP1 CPT 1.3µM* and IL-1B inflam inh -102.1*.

Screening data as filed in PubChem BioAssay.
